Results: PubChem BioAssay (EPA / NIEHS)
Calls of active or inactive are those of the source. Rule for the calls: active = hit-call score of the fitted dose curve at least 0.9, where 1 is the maximum; inactive = score below 0.9.

What was measured:
Conditions in all cases: mRNA level, 48 h; actives raise or lower the signal
[1] = read-out: Insulin Like Growth Factor 1 (IGF1), IGF1 (gene 3479); assay: LTEA_HepaRG_IGF1: Life Technologies and Expression Analysis (LTEA) Assay for Insulin Like Growth Factor 1 (IGF1) using HepaRG (AID 2283506)
How it was run: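 Differentiated HepaRG cells in serum-free induction medium, exposed 48 h in duplicate to 8 half-log concentrations up to 100 uM in 0.5% DMSO. IGF1 mRNA by Fluidigm qRT-PCR, normalised to ACTB, GAPDH and POLR2A.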

[2] = read-out: Intercellular Adhesion Molecule 1 (ICAM1), ICAM1 (gene 3383); assay: LTEA_HepaRG_ICAM1: Life Technologies and Expression Analysis (LTEA) Assay for Intercellular Adhesion Molecule 1 (ICAM1) using HepaRG (AID 2283507)
How it was run: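 Gain or loss of transcript in HepaRG hepatic cells is quantified by qRT-PCR after 48 h chemical exposure (up to 100 uM, half-log steps), with DMSO as baseline.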

[3] = read-out: Interleukin 6 (IL6), IL6 (gene 3569); assay: LTEA_HepaRG_IL6: Life Technologies and Expression Analysis (LTEA) Assay for Interleukin 6 (IL6) using HepaRG (AID 2283509)
How it was run: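 HepaRG, ~100,000 cells/well, 48 h pre-culture; serum-free induction medium; cmpd 8-pt half-log from 100 uM, 0.5% DMSO, duplicate, 48 h. Lysis in RLT, TaqMan qRT-PCR; gain or loss vs DMSO.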

[4] = read-out: Interleukin 6 Receptor (IL6R), IL6R (gene 3570); assay: LTEA_HepaRG_IL6R: Life Technologies and Expression Analysis (LTEA) Assay for Interleukin 6 Receptor (IL6R) using HepaRG (AID 2283510)
How it was run: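 Differentiated HepaRG cells, plated 48 h, then exposed in duplicate for 48 h in serum-free induction medium to 8 half-log concentrations (top 100 uM, 0.5% DMSO). IL6R mRNA measured by TaqMan qRT-PCR, normalized to ACTB/GAPDH/POLR2A; bidirectional fit vs DMSO.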

[5] = read-out: Potassium channel subfamily K member 1 (KCNK1), KCNK1 (gene 3775); assay: LTEA_HepaRG_KCNK1: Life Technologies and Expression Analysis (LTEA) Assay for Potassium channel subfamily K member 1 (KCNK1) using HepaRG (AID 2283511)
How it was run: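 Gain or loss of KCNK1 mRNA is the read-out, quantified by qRT-PCR against three housekeeping genes after 48 h chemical treatment of human HepaRG liver cells. Concentrations ran from 100 uM downward in half-log steps, vehicle 0.5% DMSO.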

[6] = read-out: Keratin 19 (KRT19), KRT19 (gene 3880); assay: LTEA_HepaRG_KRT19: Life Technologies and Expression Analysis (LTEA) Assay for Keratin 19 (KRT19) using HepaRG (AID 2283512)
How it was run: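 Gene-expression endpoint in the human liver line HepaRG after 48 h exposure to up to 100 uM test chemical with 0.5% DMSO vehicle; KRT19 mRNA by qRT-PCR, analyzed bidirectionally versus DMSO.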

[7] = read-out: JUN Transcription Factor, JUN (gene 3725); assay: LTEA_HepaRG_JUN: Life Technologies and Expression Analysis (LTEA) Assay for JUN Transcription Factor using HepaRG (AID 2283513)
How it was run: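 HepaRG cells, 48 h post-plating, exposed 48 h in serum-free induction medium to 8-point half-log series (top 100 uM, 0.5% DMSO), duplicate; mRNA by qRT-PCR (TaqMan, Fluidigm), normalized to ACTB/GAPDH/POLR2A; bidirectional fit vs DMSO.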

[8] = read-out: Lipase C (LIPC), LIPC (gene 3990); assay: LTEA_HepaRG_LIPC: Life Technologies and Expression Analysis (LTEA) Assay for Lipase C (LIPC) using HepaRG (AID 2283514)
How it was run: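 Read-out is LIPC transcript level by TaqMan qRT-PCR, normalized to three housekeeping genes, after 48 h chemical treatment of human HepaRG liver cells. Curves span eight concentrations topping at 100 uM; activity in either direction scored relative to 0.5% DMSO.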

[9] = read-out: Lipoprotein lipase (LPL), LPL (gene 4023); assay: LTEA_HepaRG_LPL: Life Technologies and Expression Analysis (LTEA) Assay for Lipoprotein lipase (LPL) using HepaRG (AID 2283515)
How it was run: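 Read-out is LPL transcript level by qRT-PCR, normalized to three housekeeping genes and fitted bidirectionally against the DMSO control. Human HepaRG cells received chemicals for 48 h at up to 100 uM.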

[10] = read-out: MicroRNA 122 (MIR122), gene 406906; assay: LTEA_HepaRG_MIR122: Life Technologies and Expression Analysis (LTEA) Assay for MicroRNA 122 (MIR122) using HepaRG (AID 2283516); note: the transcript read is the microRNA miR-122
How it was run: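 Differentiated human HepaRG cells in serum-free induction medium exposed 48 h to 8 half-log concentrations from 100 uM in 0.5% DMSO, duplicate. MIR122 quantified by Fluidigm TaqMan qRT-PCR, normalised to ACTB, GAPDH, POLR2A; fold change fitted bidirectionally versus DMSO.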

[11] = read-out: matrix metalloproteinase-3 (MMP3), MMP3 (gene 4314); assay: LTEA_HepaRG_MMP3: Life Technologies and Expression Analysis (LTEA) Assay for matrix metalloproteinase-3 (MMP3) using HepaRG (AID 2283519)
How it was run: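 HepaRG, human; 48 h dosing, 8 conc. (max 100 uM, half-log), duplicate, 0.5% DMSO. Readout: MMP3 transcript by Fluidigm TaqMan qRT-PCR, ACTB/GAPDH/POLR2A-normalised. Gain or loss fitted vs DMSO.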

[12] = read-out: Paternally Expressed 10 (PEG10), PEG10 (gene 23089); assay: LTEA_HepaRG_PEG10: Life Technologies and Expression Analysis (LTEA) Assay for Paternally Expressed 10 (PEG10) using HepaRG (AID 2283520)
How it was run: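 Differentiated HepaRG cells exposed 48 h in serum-free induction medium to eight half-log concentrations topping at 100 uM, 0.5% DMSO, in duplicate. PEG10 mRNA quantified by TaqMan qRT-PCR, normalized to ACTB, GAPDH and POLR2A; bidirectional fit versus DMSO.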

[13] = read-out: Nuclear factor NF-kappa-B p105 subunit (Homo sapiens) (UniProt P19838); assay: LTEA_HepaRG_NFKB1: Life Technologies and Expression Analysis (LTEA) Assay for Nuclear Factor Kappa B Subunit 1 (NFKB1) using HepaRG (AID 2283521)
How it was run: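 HepaRG, 48 h exposure; 8-pt half-log series from 100 uM in 0.5% DMSO; duplicates. Readout: NFKB1 mRNA by qRT-PCR (Fluidigm arrays), housekeeping-normalized. Gain/loss fit vs DMSO baseline.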

[14] = read-out: Phosphatase and tensin (PTEN), PTEN (gene 5728); assay: LTEA_HepaRG_PTEN: Life Technologies and Expression Analysis (LTEA) Assay for Phosphatase and tensin (PTEN) using HepaRG (AID 2283523)
How it was run: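 Read-out is PTEN transcript level by multiplexed TaqMan qRT-PCR after 48 h chemical treatment of human HepaRG cultures in serum-free induction medium. Concentrations spanned 100 uM downward in half-log steps, 0.5% DMSO throughout; activity fitted in both directions against vehicle.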

[15] = read-out: solute carrier (SLC22A1), SLC22A1 (gene 6580); assay: LTEA_HepaRG_SLC22A1: Life Technologies and Expression Analysis (LTEA) Assay for solute carrier (SLC22A1) using HepaRG (AID 2283524)
How it was run: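 HepaRG (human liver line), 48 h dosing in serum-free induction medium; 8 conc., half-log down from 100 uM, 0.5% DMSO vehicle, duplicates. Endpoint: SLC22A1 mRNA, qRT-PCR, housekeeping-normalized; gain/loss fit vs DMSO.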

[16] = read-out: Pyruvate Dehydrogenase Kinase 4 (PDK4), PDK4 (gene 5166); assay: LTEA_HepaRG_PDK4: Life Technologies and Expression Analysis (LTEA) Assay for Pyruvate Dehydrogenase Kinase 4 (PDK4) using HepaRG (AID 2283525)
How it was run: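 In this multiplexed human HepaRG expression assay, cells are treated 48 h with test chemicals across an eight-point range starting at 100 uM. PDK4 mRNA changes, normalized to ACTB/GAPDH/POLR2A, are fitted in both directions relative to vehicle.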

[17] = read-out: matrix metalloproteinase-10 (MMP10), MMP10 (gene 4319); assay: LTEA_HepaRG_MMP10: Life Technologies and Expression Analysis (LTEA) Assay for matrix metalloproteinase-10 (MMP10) using HepaRG (AID 2283517)
How it was run: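 Gain or loss of MMP10 mRNA is fitted relative to the 0.5% DMSO vehicle. The human hepatic line HepaRG receives a 48-hour serum-free exposure, in duplicate, with a maximum concentration of 100 uM.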

MYC, MYC (gene 4609) = assay: LTEA_HepaRG_MYC: Life Technologies and Expression Analysis (LTEA) Assay for MYC using HepaRG (AID 2283518)
How it was run: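 Cells are thawed, plated and cultured 48 h, then treated for 48 h with test chemicals (eight half-log concentrations from 100 uM, 0.5% DMSO vehicle). RNA is isolated and MYC expression quantified by qRT-PCR against three housekeeping genes.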

[18] = read-out: Protein phosphatase 2A (PPP2R4), PTPA (gene 5524); assay: LTEA_HepaRG_PPP2R4: Life Technologies and Expression Analysis (LTEA) Assay for Protein phosphatase 2A (PPP2R4) using HepaRG (AID 2283522)
How it was run: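 Differentiated human HepaRG cells in serum-free induction medium were exposed 48 h to 8 concentrations (top 100 µM, half-log steps, duplicate) in 0.5% DMSO. PPP2R4 mRNA was measured by TaqMan qRT-PCR, normalised to ACTB, GAPDH and POLR2A, and fitted bidirectionally versus DMSO.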

Measured: AC50

Nuclear factor NF-kappa-B p105 subunit (Homo sapiens), sequence (P19838 whole entry, looked up): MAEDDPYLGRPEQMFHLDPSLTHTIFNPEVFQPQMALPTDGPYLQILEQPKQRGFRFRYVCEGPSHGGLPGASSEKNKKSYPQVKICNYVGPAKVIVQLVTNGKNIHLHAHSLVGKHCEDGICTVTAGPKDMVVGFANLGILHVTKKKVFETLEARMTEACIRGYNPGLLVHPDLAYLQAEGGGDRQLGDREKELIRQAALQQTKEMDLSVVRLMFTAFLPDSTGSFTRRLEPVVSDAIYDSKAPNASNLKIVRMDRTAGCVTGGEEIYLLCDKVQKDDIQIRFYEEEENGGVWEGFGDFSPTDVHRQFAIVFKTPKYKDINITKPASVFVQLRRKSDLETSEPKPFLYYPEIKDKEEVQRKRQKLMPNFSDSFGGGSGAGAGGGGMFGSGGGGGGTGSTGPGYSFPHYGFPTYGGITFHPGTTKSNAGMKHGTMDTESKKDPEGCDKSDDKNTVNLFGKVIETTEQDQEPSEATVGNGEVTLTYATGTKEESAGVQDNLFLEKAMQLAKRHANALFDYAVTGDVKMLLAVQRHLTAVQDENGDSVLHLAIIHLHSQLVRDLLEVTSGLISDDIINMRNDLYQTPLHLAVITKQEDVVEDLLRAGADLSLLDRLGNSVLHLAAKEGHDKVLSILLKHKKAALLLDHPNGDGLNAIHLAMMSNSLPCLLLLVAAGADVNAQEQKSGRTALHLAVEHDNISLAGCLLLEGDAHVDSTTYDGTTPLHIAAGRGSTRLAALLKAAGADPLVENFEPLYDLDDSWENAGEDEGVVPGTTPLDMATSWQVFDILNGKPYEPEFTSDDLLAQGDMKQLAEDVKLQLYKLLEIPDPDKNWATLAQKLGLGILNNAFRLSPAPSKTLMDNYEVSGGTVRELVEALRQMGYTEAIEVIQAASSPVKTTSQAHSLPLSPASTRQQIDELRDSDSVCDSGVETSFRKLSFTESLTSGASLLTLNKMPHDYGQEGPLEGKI

OCCCBr
not listed: [17] | MYC, MYC (gene 4609) | [18]
inactive: all other assays above

Nc1cc(Cl)cc(C(=O)O)c1Cl
not listed: [4] | [13]
inactive: all other assays above

CCOc1cccc(C2(N3CCN(c4ccccc4)CC3)CCC(C)CC2)c1 (stereo not drawn)
active: [11] 89.9 µM
not listed: [13] | [17] | [18]
inactive: all other assays above

Clc1ccc(C(c2ccc(Cl)cc2)C(Cl)(Cl)Cl)cc1
active: [1] 50 µM | [8] 84.5 µM | [9] 50 µM
not listed: [17] | MYC, MYC (gene 4609) | [18]
inactive: all other assays above

c1ccc(N=Nc2ccccc2)cc1
not listed: [1] | MYC, MYC (gene 4609) | [18]
inactive: all other assays above

CO[C@@H]1[C@H](OC(=O)NC(=O)CCl)CC[C@]2(CO2)[C@H]1[C@@]1(C)O[C@@H]1CC=C(C)C
active: [1] 3.17 µM
not listed: [17] | MYC, MYC (gene 4609)
inactive: all other assays above

C[N+](C)(C)CC1CO1 (stereo not drawn)
not listed: [13] | [17] | MYC, MYC (gene 4609) | [18]
inactive: all other assays above
